This passage reports binding signal results from PMC10668032, “Altered binding affinity of SIX1-Q177R correlates with enhanced WNT5A and WNT pathway effector expression in Wilms tumor”.

In all, about 33,000 sequences were measured (“e-score”: median about -0.053, highest 2% from about 0.38 on). This excerpt belongs to a sample that is enriched for the highest values.

In this assay the target is T1, SIX1 homeodomain (reference allele) (human, UniProt Q15475 108-198).
T1 sequence: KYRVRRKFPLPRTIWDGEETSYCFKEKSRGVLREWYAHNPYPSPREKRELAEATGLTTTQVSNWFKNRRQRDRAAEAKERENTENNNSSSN
Description: universal protein binding microarray; Universal all-10-mer PBM (8x60K, AMADID 030236), 300 nM GST-tagged protein, Alexa Fluor 488 anti-GST; buffer, salt, pH and temperature not stated (as in Berger); high values mean tight binding. Particulars: protein: ivt; tags: N-terminal GST; dsDNA, one strand shown. In a few lines:
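Binding was expressed as 8-mer E-scores calculated with the Universal PBM Analysis Suite. The GST-tagged homeodomains, made by in vitro transcription/translation, were applied in duplicate at 300 nM final concentration to universal 'all 10-mer' protein binding microarrays (8×60K format).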
On to AGTAGATA, for which the binding signal was 0.334 ± 0.0532 E-score.
With CTAGATGC, the binding signal was 0.153 ± 0.0669 E-score.
Turning to CCCGATCC, the binding signal is 0.366 ± 0.0566 E-score.
With GGATTACC the figure was 0.271 ± 0.0437 E-score; with CGATCCTC, 0.333 ± 0.00326 E-score; with ACCATATA, 0.274 ± 0.008 E-score.
As to ATCGGGGC, the binding signal was 0.198 ± 0.0293 E-score.
In the case of GAGTATCC, the binding signal was determined as 0.4205 ± 0.00087 E-score.
Regarding CACACCAC, the binding signal was 0.206 ± 0.0597 E-score.
As to CAACTATC, the binding signal was found to be 0.168 ± 0.0786 E-score.
As for ATACGAGG, the binding signal was 0.232 ± 0.0433 E-score.
As for ATACTGCG, the binding signal was found to be 0.185 ± 0.0499 E-score.
ACACCGGT: the binding signal was found to be 0.39 ± 0.0245 E-score.
With ATCCGCCC, the binding signal is 0.373 ± 0.0127 E-score.
In the case of CCATACAC, the binding signal came out at 0.174 ± 0.121 E-score.
With CCGATCCA, the binding signal stood at 0.29 ± 0.0686 E-score.
For ATACCAGA, the binding signal amounted to 0.299 ± 0.0031 E-score.
For the sequence CGGGATTA, the binding signal came out at 0.263 ± 0.0233 E-score.
For the sequence ATCATAAC, the binding signal was found to be 0.2814 ± 0.00204 E-score.
For AGATCGCC, the binding signal is 0.288 ± 0.0356 E-score.
Take ACTATCTG: the binding signal came to 0.178 ± 0.0443 E-score.
With CCGATCCG the figure was 0.428 ± 0.0349 E-score; with AGGGATAT, 0.45 ± 0.0188 E-score; with GGTGTTAA, 0.301 ± 0.0173 E-score.
As for CATATTAA, the figure is 0.175 ± 0.121 E-score; as for ACACGATC, 0.266 ± 0.019 E-score.
For the sequence TACGTATA, the binding signal is 0.272 ± 0.0445 E-score.
With GCTTAATA the figure was 0.169 ± 0.0471 E-score.
As for CGACACCC, the binding signal was determined as 0.439 ± 0.0379 E-score.
Consider AGAGATAG, for which the binding signal came out at 0.153 ± 0.0279 E-score.
As to ATGATCAT, the binding signal stood at 0.246 ± 0.029 E-score.
In the case of CGATATGA, the binding signal was 0.311 ± 0.0729 E-score.
With AAACCCGA the figure was 0.165 ± 0.0599 E-score.
As for GGTGAGAA, the binding signal was determined as 0.162 ± 0.0553 E-score.
For GATCAGTA, the binding signal worked out at 0.347 ± 0.00373 E-score.
For the sequence GATCACGC, the binding signal was found to be 0.317 ± 0.0237 E-score.
Take CCAGGAGA: the binding signal was found to be 0.158 ± 0.0169 E-score.
Take CGATCACG: the binding signal was 0.251 ± 0.0416 E-score.
Take GTATTCCA: the binding signal is 0.202 ± 0.0137 E-score.
For the sequence ACGGATAA, the binding signal was 0.216 ± 0.0405 E-score.
Regarding CATTGATA, the binding signal was 0.391 ± 0.0167 E-score.
With ATCCAGTA the figure was 0.242 ± 0.0094 E-score.
ACACCCAA: the binding signal was 0.331 ± 0.0548 E-score.
CCATATAA: the binding signal was 0.155 ± 0.0479 E-score.
On to GATCGGAC, for which the binding signal stood at 0.248 ± 0.0437 E-score.
For AGGGTATC, the binding signal is 0.4907 ± 0.00122 E-score.
ATATCGGA: the binding signal is 0.427 ± 0.0311 E-score.
GATATCAC: the binding signal worked out at 0.476 ± 0.018 E-score.
Consider GGATACCC, for which the binding signal was 0.484 ± 0.00911 E-score.
As for AAGGATCT, the binding signal was 0.267 ± 0.029 E-score.
Consider AATGATAG, for which the binding signal came out at 0.309 ± 0.0717 E-score.
In the case of AGAATCCC, the binding signal was found to be 0.175 ± 0.0139 E-score.
As to GACACTCC, the binding signal turned out to be 0.258 ± 0.0239 E-score.
As to CTGGGATC, the binding signal was 0.297 ± 0.0767 E-score.
As for AGGTATCG, the figure is 0.4779 ± 0.00118 E-score; as for TGATCACA, 0.254 ± 0.0125 E-score.
As for ATTAAACC, the figure is 0.174 ± 0.0609 E-score.
In the case of ATACAGTC, the binding signal turned out to be 0.163 ± 0.00378 E-score.
Take CCAGATCA: the binding signal was 0.39 ± 0.0106 E-score.
With ACTAGATC the figure was 0.181 ± 0.003 E-score.
In the case of AATACGAG, the binding signal turned out to be 0.233 ± 0.00564 E-score.
Regarding ATCACTAA, the binding signal was found to be 0.166 ± 0.051 E-score.
Regarding AAGATGAT, the binding signal was determined as 0.156 ± 0.09 E-score.
ACTCAGGG: the binding signal was determined as 0.266 ± 0.0829 E-score.
As for ACCGGGAT, the figure is 0.313 ± 0.0258 E-score; as for GATAGTAC, 0.212 ± 0.0174 E-score; as for ATAGCAGG, 0.29151 ± 0.000127 E-score.
For the sequence GATAATAC, the binding signal was determined as 0.406 ± 0.0398 E-score.
In the case of GGGATAGA, the binding signal worked out at 0.256 ± 0.0216 E-score.
For the sequence GATCTCCC, the binding signal was 0.361 ± 0.00166 E-score.
For the sequence CTAGTGTA, the binding signal stood at 0.189 ± 0.0116 E-score.
As for ATAGGGAT, the binding signal is 0.395 ± 0.00975 E-score.
In the case of CATTGATC, the binding signal worked out at 0.265 ± 0.000601 E-score.
In the case of ACCAGGGT, the binding signal turned out to be 0.189 ± 0.0407 E-score.
Regarding GTATCTGA, the binding signal turned out to be 0.355 ± 0.00568 E-score.
For TAATACTA, the binding signal stood at 0.276 ± 0.0717 E-score.
In the case of GCATACCC, the binding signal was determined as 0.289 ± 0.0463 E-score.
Turning to GGTTCATA, the binding signal was 0.154 ± 0.00678 E-score.
On to ATACCGGC, for which the binding signal was found to be 0.319 ± 0.00766 E-score.
As for ATACCCTA, the figure is 0.452 ± 0.00588 E-score; as for AATGGATA, 0.354 ± 0.0168 E-score.
On to ATAATATG, for which the binding signal came out at 0.27 ± 0.0724 E-score.
Consider ATACGGTA, for which the binding signal was found to be 0.405 ± 0.0105 E-score.
ATCCTGTC: the binding signal came out at 0.228 ± 0.0128 E-score.
As for CCTATCAC, the figure is 0.387 ± 0.0097 E-score; as for GATAGTGA, 0.231 ± 0.0159 E-score; as for ATCCTCGG, 0.23 ± 0.0328 E-score.
With AGAGGTAT the figure was 0.399 ± 0.0394 E-score.
